Giardia FBPA inh-1 – qHTS Assay for Inhibitors of Fructose-1,6-bisphosphate Aldolase from Giardia Lamblia. A8B2U2. hit rate 0.71% among 290,000. Potency, µM (highest dose often 59.6 µM), for the others: top-dose activity, negative = inhibition, actives largely listed as inhibitors. purified Giardia FBPA; also: nearly all actives have a fitted effect of over 55% in size
Target sequence (A8B2U2 whole entry, looked up): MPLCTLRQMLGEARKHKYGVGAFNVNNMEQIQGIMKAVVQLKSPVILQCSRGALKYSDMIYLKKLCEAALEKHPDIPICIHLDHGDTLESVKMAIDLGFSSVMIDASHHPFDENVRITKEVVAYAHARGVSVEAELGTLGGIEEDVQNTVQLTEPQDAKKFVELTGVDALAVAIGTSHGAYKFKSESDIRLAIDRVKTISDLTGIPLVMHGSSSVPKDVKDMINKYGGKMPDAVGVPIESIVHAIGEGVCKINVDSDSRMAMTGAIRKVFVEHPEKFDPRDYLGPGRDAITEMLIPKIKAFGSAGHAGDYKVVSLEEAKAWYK
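Giardia FBPA (40 nM reagent) was preincubated 10 min at RT with compound (up to 57.5 uM final), then substrate plus GAPDH/TPI/NAD/arsenate coupling system with diaphorase/resazurin was added; resorufin fluorescence (525/598 nm) was read after 20 min.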
Sm TGR block – qHTS Assay for the Inhibitors of Schistosoma Mansoni Peroxiredoxins. hit rate 3% among 360,000. Potency, µM (doses to about 114 µM), without a hit: top-dose activity change, negative = inhibition, hits mostly inhibitors. Schistosoma mansoni thioredoxin glutathione reductase (TGR), Q962Y6. purified TGR, DTNB reduction, TNB absorbance 405 nm; also: nearly all actives have a fitted effect of over 60% in size
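Kinetic colorimetric format: TGR-catalysed, NADPH-driven DTNB reduction monitored via TNB absorbance. Enzyme dispensed at 20 nM; compound exposure 15 min at room temperature before reaction start.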
AmpC inh no detg – qHTS Inhibitors of AmpC Beta-Lactamase (assay without detergent); AmpC nitrocefin hydrolysis, absorbance 480 nm, 0.0001% Triton; Potency, µM (series often up to 57.1 µM), without a hit: at the highest dose activity change, negative = inhibition, actives largely listed as inhibitors; hit rate 0.52% among 330,000; AID 485341, 2010; P00811;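 also: plate controls were no compound for no effect and no enzyme for full effect; nearly all actives have a fitted effect of over 20% in size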
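AmpC (5.3 nM in the dispensed reagent) in 20 mM phosphate pH 7.0 with 0.01% (detergent screen) or 0.0001% Triton X-100 was preincubated with compounds for 15 min at room temperature. Nitrocefin was then added from an 800 uM solution, and hydrolysis was followed at 480 nm.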
AmpC detergent – qHTS Inhibitors of AmpC Beta-Lactamase (assay with detergent); P00811; AmpC hydrolysis of nitrocefin, absorbance 480 nm, 0.01% Triton; Potency, µM (series often up to 114 µM), without a hit: top-dose activity change, negative = inhibition, hits mostly inhibitors; hit rate 0.041% among 370,000; AID 485294, 2010;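 also: 0% = no-compound wells and -100% = no-enzyme wells; nearly all actives have a fitted effect of over 25% in size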
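20 mM phosphate pH 7.0 + 0.01% (detergent screen) or 0.0001% Triton X-100; 5.3 nM AmpC reagent; cpd preinc 15 min RT; nitrocefin (800 uM stock) to start; A480 q20 s × 4 min; Activity was normalised to no-enzyme and no-compound control wells.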
Giardia growth – qHTS Assay for Inhibitors of Fructose-1,6-bisphosphate Aldolase from Giardia Lamblia: Giardia lamblia growth inhibition | shares compounds with Giardia FBPA inh-1 | Giardia lamblia trophozoite growth inhibition | Potency, µM (top dose mostly 57.5 µM), without a hit: at the highest dose activity change, negative = inhibition, usual class: inhibitors | hit rate 5% among 1,500 | AID 2785, 2010;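 also: trophozoites exposed to compound for 48 h at 37 °C; nearly all actives have a fitted effect of over 70% in size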
Mammal cell tox – qHTS Assay for Inhibitors of Fructose-1,6-bisphosphate Aldolase from Giardia Lamblia: Mammalian cellular toxicity; shares compounds with Giardia FBPA inh-1; hit rate 4% among 1,500; mammalian cell viability counter-screen, qHTS; Potency, µM (series often up to 57.5 µM), without a hit: at the top dose viability change, negative = toxicity, most hits filed as inhibitors;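 also: Chinese hamster ovary cells used as mammalian cytotoxicity surrogate; viability measured as cellular ATP by luminescence; compound exposure lasted 48 h before reading; nearly all actives have a fitted effect of over 60% in size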
Giardia FBPA inh-2 – qHTS Assay for Inhibitors of Fructose-1,6-bisphosphate Aldolase from Giardia Lamblia: Primary screen confirmation | shares compounds with Giardia FBPA inh-1 | purified Giardia aldolase enzyme activity, qHTS | Potency, µM (highest dose often 57.5 µM), inactives show at the top dose activity change, negative = inhibition, hits mostly inhibitors | hit rate 5% among 1,500 | AID 2787, 2010; also: nearly all actives have a fitted effect of over 45% in size
Rabbit FBPA inh – qHTS Assay for Inhibitors of Fructose-1,6-bisphosphate Aldolase from Giardia Lamblia: Rabbit FBPA Selectivity. Rabbit muscle FBPA enzyme inhibition, selectivity counter-screen. AID 2794, 2010. Potency, µM (highest dose often 57.5 µM), without a hit: at the highest dose activity, negative = inhibition, actives largely listed as inhibitors. shares compounds with Giardia FBPA inh-1. hit rate 4% among 1,500; also: nearly all actives have a fitted effect of over 60% in size
GAPDH coupling – qHTS Assay for Inhibitors of Fructose-1,6-bisphosphate Aldolase from Giardia Lamblia: Coupling assay counterscreen confirmation. Potency, µM (titrated, usually from 57.5 µM), for inactives: top-dose activity change, negative = inhibition, hits mostly inhibitors. AID 2795, 2010. shares compounds with Giardia FBPA inh-1. GAPDH coupling enzyme counterscreen, biochemical, qHTS. hit rate 6% among 1,500; also: nearly all actives have a fitted effect of over 55% in size
Active calls of the source: *; ? = inconclusive; . = no result shown; [ ] = dose if it differs, or a comment. An excerpt weighted towards active compounds, which were near 3.6% of everything screened. Calls follow the shape of the dose curve; as a rule, active = well fitted curve in the direction sought with a large enough effect; inconclusive = small, poorly fitted or top-dose-only effect, or another doubt; inactive = no such curve, though single readings can be large; an effect the other way counts as inactive or inconclusive. Unless noted, % is scaled to controls: 0 for no effect and ±100 for the full control effect; potency is read from the fitted curve at half-maximal effect.

SMILES | Giardia FBPA inh-1 | Sm TGR block | AmpC inh no detg | AmpC detergent | Giardia growth | Mammal cell tox | Giardia FBPA inh-2 | Rabbit FBPA inh | GAPDH coupling
CCN(CC)C(=O)[C@H]1CC(CC(=O)NCc2ccco2)C(=O)N2CCc3c([nH]c4ccc(OC)cc34)[C@]12C (stereo partly specified) | . | . | 99% | . | . | . | . | . | .
COc1cc(CN2CCN(S(=O)(=O)c3ccccc3)CC2)cc(OC)c1OC | 25µM* | -37% | 13% | ? | 24% | -9% | -3% | 0% | 9%
O=C(CN1CCOCC1)N1CCCc2ccccc21 | 13µM* | . | -7% | 5% | ? | -2% | 0% | 8% | 0%
O=C(CCSc1ccccc1)Nc1nnc(-c2cccs2)o1 | 16µM* | 28µM* | -19% | 5% | -13%[10.4 µM] | -14% | 3% | 5% | 6%
COc1cccc([C@@H]2Oc3ccc(OC)cc3C(=O)[C@H]2OC(=O)NCCc2ccc(OC)c(OC)c2)c1 | 3% | . | . | . | . | . | . | . | .
O=S(=O)(NNc1nccc(C(F)(F)F)n1)c1cccc(Cl)c1Cl | 16µM* | -14% | -13% | -4% | 23% | -2% | ? | ? | ?
Nc1nc(-c2ccccc2)c(C(=O)Nc2ccccc2)s1 | 4% | 19% | -15%[11.4 µM] | ? | . | . | . | . | .
Cn1ccnc1C1CCCCN1C(=O)c1cc(COc2ccc(F)cc2F)on1 (stereo unspecified) | 1% | 9% | 57% | 0% | . | . | . | . | .
O=C(CC1N=C2c3ccccc3N=C(SCC(=O)Nc3ccccc3F)N2C1=O)NCc1ccc2c(c1)OCO2 (stereo unspecified) | . | 0% | . | 4% | . | . | . | . | .
O=c1cnc2cnc(Oc3ccccc3)nc2n1C1CC1 | -5% | . | . | . | . | . | . | . | .
CCOc1ccc(N2C(=O)CC(N3CCOCC3)C2=O)cc1 (stereo unspecified) | -2% | -29% | -16% | ? | . | . | . | . | .
Cc1ccccc1NC(=S)NNC(=O)c1ccco1 | 7.9µM* | -2% | -22% | 2% | ? | -9% | 6% | -1% | 2%
Cc1cccnc1NC(=S)Nc1ccc(F)cc1F | 20µM* | ? | -12% | -1% | ? | 6% | -3% | 12% | -6%
CCOC(=O)C1C(=O)C=C(c2ccc(Br)cc2)CC1c1ccco1 (stereo unspecified) | 4% | -29% | -22% | 0% | . | . | . | . | .
O=C(CSc1cccc2cccnc12)Nc1cc(C(=O)O)cc(C(=O)O)c1 | 25µM* | -21% | -10% | -12% | -1% | -5% | 8% | 12% | 18%
O=C(NNC(=O)c1ccccc1F)c1ccc(NS(=O)(=O)c2ccc(F)cc2)cc1 | . | -3% | 78% | ? | . | . | . | . | .
O=c1cnnc(N/N=C/c2ccccn2)[nH]1 | 0.79µM* | 5% | -12% | -1% | 2%[38.3 µM] | ? | 4% | -5% | -16%
COc1cccc(CNC(=O)CCC2CCCN(C(=O)C3=CC(=O)CC(C)(C)O3)C2)c1 (stereo unspecified) | -1% | 3% | 21% | -1% | . | . | . | . | .
